# Measurements reported in PubChem BioAssay (EPA / NIEHS).
# The source made the active and inactive calls. Rule for the calls: active = hit-call score of the fitted dose curve at least 0.9, where 1 is the maximum; inactive = score below 0.9.
# What was measured:
# [1] = target: Bile acid receptor (Homo sapiens) (UniProt Q96RI1); experiment: ATG_IR1_CIS: Attagene CIS-FACTORIAL HepG2 Assay for human Nuclear Receptor Subfamily 1 Group H Member 4 (NR1H4), IR1 submotif (AID 2282946); conditions: IR1 reporter transcription, actives raise or lower the signal
# Chain of Bile acid receptor (Homo sapiens) (Q96RI1 whole entry, looked up): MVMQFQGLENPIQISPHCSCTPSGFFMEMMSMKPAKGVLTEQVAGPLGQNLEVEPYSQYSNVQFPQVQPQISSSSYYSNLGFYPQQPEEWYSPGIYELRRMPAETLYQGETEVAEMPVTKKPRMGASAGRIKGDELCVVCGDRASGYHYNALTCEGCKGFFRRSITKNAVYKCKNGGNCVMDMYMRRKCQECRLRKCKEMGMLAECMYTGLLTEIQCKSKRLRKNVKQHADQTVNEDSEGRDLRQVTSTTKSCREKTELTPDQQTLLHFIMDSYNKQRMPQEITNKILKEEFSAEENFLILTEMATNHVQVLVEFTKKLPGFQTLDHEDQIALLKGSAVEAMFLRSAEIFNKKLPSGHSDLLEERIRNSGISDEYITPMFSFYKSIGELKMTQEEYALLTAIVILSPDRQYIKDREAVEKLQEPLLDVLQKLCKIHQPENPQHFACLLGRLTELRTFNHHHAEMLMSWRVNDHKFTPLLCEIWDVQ
# In short: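 Transient MRTU transfection, HepG2; 24 h dosing; RNA → RT-PCR → 6-FAM primer extension → HpaI digest → capillary electrophoresis fluorescence. Gain/loss of signal fitted relative to DMSO.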
# [2] = ATG_GRE_CIS: Attagene CIS-FACTORIAL HepG2 Assay for human Glucocorticoid Response Elements (GRE) (AID 2282947); conditions: HepG2 GRE cis-reporter, Attagene multiplex mRNA; actives raise or lower the signal
# In short: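 HepG2 cells transiently transfected with multiple cis-promoter reporter units measure endogenous TF activity; 24 h compound exposure. Reporter mRNA quantified by RT-PCR, FAM labelling, HpaI digestion and capillary electrophoresis; bidirectional fit vs DMSO baseline.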
# [3] = ATG_ISRE_CIS: Attagene CIS-FACTORIAL HepG2 Assay for human Interferon Regulatory Factor 1 (IRF1) binding to an Interferon-Stimulated Response Element (ISRE) (AID 2282948); conditions: HepG2 ISRE cis-reporter (Attagene), mRNA transcription readout; actives raise or lower the signal
# In short: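 Transfected HepG2 (multiple reporter transcription units, cis elements) dosed 24 h. RNA → oligo(dT) RT → PCR → 6-FAM primer extension → HpaI → CE. DMSO = negative control/baseline.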
# [4] = ATG_M_06_CIS: Attagene CIS-FACTORIAL HepG2 Assay for M06 Transcription Factor (Internal Marker) (AID 2282950); conditions: HepG2 Attagene CIS-FACTORIAL M06 internal marker reporter; actives raise or lower the signal
# In short: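 Cells (HepG2, transiently carrying cis-driven reporter units) receive chemical for 24 h before RNA isolation. Reporter cDNA is PCR-amplified, FAM-labelled by primer extension, HpaI-digested and sized on a capillary analyser.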
# [5] = target: Hypoxia-inducible factor 1-alpha (Homo sapiens) (UniProt Q16665); experiment: ATG_HIF1a_CIS: Attagene CIS-FACTORIAL HepG2 Assay for human Hypoxia Inducible Factor 1 (HIF1A) (AID 2282951); conditions: HepG2 Attagene cis-factorial HIF1a reporter transcription; actives raise or lower the signal
# Chain of Hypoxia-inducible factor 1-alpha (Homo sapiens) (Q16665 whole entry, looked up): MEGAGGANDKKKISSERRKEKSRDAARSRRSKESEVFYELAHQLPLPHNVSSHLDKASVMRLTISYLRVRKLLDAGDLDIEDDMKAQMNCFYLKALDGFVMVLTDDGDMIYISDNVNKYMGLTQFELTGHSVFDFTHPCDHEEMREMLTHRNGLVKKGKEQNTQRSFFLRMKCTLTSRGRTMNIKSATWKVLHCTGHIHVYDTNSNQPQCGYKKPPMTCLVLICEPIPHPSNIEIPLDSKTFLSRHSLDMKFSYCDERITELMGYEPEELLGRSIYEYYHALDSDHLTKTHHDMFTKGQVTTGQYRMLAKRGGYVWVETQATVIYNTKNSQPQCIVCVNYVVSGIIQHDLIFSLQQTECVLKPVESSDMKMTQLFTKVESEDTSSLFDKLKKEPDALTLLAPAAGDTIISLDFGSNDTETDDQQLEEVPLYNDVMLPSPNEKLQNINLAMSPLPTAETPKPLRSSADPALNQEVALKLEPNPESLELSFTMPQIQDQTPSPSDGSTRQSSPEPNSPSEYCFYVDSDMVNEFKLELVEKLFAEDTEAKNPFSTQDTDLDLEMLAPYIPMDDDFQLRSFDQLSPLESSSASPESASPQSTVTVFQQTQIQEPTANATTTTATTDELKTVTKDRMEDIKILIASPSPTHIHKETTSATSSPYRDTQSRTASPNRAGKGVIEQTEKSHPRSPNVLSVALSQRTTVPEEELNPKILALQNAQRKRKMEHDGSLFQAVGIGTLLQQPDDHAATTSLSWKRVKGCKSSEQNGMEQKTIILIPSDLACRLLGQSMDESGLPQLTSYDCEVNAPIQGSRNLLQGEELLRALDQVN
# In short: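 Dosed 24 h, transfected HepG2 cells yielded total RNA whose reporter transcripts were RT-PCR-amplified and sized by capillary electrophoresis using fluorescent labelling; DMSO defined baseline, with gain and loss of signal both fitted.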
# [6] = target: Hepatocyte nuclear factor 6 (Homo sapiens) (UniProt Q9UBC0); experiment: ATG_HNF6_CIS: Attagene CIS-FACTORIAL HepG2 Assay for human Hepatocyte Nuclear Factor 6 (HNF6) (AID 2282952); conditions: HepG2 Attagene cis-factorial HNF6 reporter transcription; actives raise or lower the signal
# Chain of Hepatocyte nuclear factor 6 (Homo sapiens) (Q9UBC0 whole entry, looked up, the tested form may be a part): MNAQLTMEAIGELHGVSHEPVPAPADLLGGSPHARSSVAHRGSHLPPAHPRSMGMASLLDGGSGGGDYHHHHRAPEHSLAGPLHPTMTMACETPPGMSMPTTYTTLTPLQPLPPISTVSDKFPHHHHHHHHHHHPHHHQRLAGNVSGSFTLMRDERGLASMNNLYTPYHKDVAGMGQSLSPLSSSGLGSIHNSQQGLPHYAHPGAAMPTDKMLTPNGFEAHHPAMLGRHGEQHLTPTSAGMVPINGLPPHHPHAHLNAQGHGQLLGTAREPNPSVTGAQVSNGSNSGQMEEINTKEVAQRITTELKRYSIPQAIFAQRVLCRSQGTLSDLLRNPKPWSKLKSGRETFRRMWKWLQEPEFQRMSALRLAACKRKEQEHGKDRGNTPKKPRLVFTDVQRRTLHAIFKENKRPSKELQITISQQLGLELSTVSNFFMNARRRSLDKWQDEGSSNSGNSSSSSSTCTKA
# In short: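 HepG2 cells transiently transfected with cis-element-driven multiplexed reporter units measuring endogenous transcription factor activity. After 24 h exposure, reporter mRNA quantified by RT-PCR, FAM-labelled fragments and capillary electrophoresis; bidirectional fitting versus DMSO.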
# [7] = target: Heat shock factor protein 1 (Homo sapiens) (UniProt Q00613); experiment: ATG_HSE_CIS: Attagene CIS-FACTORIAL HepG2 Assay for human Heat Shock Transcription Factor 1 (HSE) (AID 2282953); conditions: HepG2 HSE cis-reporter, Attagene RNA transcription; actives raise or lower the signal
# Chain of Heat shock factor protein 1 (Homo sapiens) (Q00613 whole entry, looked up): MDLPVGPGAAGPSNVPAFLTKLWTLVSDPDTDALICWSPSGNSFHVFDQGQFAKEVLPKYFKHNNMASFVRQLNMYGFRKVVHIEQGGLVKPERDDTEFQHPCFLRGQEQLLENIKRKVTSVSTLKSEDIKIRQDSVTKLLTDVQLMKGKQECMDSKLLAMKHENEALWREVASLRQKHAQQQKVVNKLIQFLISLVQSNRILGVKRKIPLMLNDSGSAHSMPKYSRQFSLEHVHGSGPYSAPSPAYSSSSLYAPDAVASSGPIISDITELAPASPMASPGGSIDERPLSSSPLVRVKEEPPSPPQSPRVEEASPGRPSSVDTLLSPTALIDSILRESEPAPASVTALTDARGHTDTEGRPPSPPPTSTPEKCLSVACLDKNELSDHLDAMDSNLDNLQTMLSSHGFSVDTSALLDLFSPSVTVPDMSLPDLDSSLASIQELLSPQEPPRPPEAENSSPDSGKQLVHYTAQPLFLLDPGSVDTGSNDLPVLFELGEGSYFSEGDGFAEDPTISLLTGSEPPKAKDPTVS
# In short: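 Liver-derived HepG2 cells carry transiently introduced multiple reporter units governed by cis promoters. Reporter RNA measured 24 h post-dose through reverse transcription, PCR amplification, fluorescent labelling and capillary electrophoresis, normalised to DMSO.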
# [8] = ATG_MRE_CIS: Attagene CIS-FACTORIAL HepG2 Assay for human Metal Responsive Element (MRE) (AID 2282954); conditions: HepG2 MRE cis-reporter transcription, Attagene multiplex; actives raise or lower the signal
# In short: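 HepG2 cells transiently transfected with multiple cis-element reporter units measure endogenous MTF1-driven transcription. After 24 h compound exposure, reporter mRNA is quantified by RT-PCR with 6-FAM labelling, HpaI digestion and capillary electrophoresis; bidirectional fits versus DMSO.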
# [9] = ATG_PBREM_CIS: Attagene CIS-FACTORIAL HepG2 Assay for human Phenobarbital-responsive Enhancer Module (PBREM) (AID 2282955); conditions: HepG2 PBREM cis-reporter, Attagene multiplexed transcription; actives raise or lower the signal
# In short: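 Transfected liver-derived HepG2 cells exposed 24 h; PBREM reporter transcript quantified via RT-PCR and capillary electrophoresis, with activity in either direction referenced to DMSO.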
# [10] = target: Paired box protein Pax-6 (Homo sapiens) (UniProt P26367); experiment: ATG_Pax6_CIS: Attagene CIS-FACTORIAL HepG2 Assay for human Paired Box 6 (PAX6) (AID 2282956); conditions: HepG2 CIS-FACTORIAL PAX6 reporter transcription, RNA readout; actives raise or lower the signal
# Chain of Paired box protein Pax-6 (Homo sapiens) (P26367 whole entry, looked up): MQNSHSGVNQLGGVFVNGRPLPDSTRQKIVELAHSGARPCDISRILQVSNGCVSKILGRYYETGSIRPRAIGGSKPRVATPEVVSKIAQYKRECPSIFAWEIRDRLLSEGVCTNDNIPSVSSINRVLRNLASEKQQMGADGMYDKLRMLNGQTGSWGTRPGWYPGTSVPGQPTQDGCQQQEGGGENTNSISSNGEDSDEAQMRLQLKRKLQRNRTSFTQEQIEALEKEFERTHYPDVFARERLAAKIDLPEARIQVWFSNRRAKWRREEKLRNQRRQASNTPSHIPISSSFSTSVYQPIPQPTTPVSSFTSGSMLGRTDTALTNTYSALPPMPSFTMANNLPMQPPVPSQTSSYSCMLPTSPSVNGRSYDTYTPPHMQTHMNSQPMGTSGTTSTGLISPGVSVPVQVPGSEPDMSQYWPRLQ
# In short: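 Transient MRTU transfection of HepG2 → compound exposure 24 h → TriZol RNA, oligo(dT) RT → PCR, 6-FAM primer extension, HpaI cut → capillary electrophoresis; activity fitted both directions against DMSO.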
# [11] = ATG_PXRE_CIS: Attagene CIS-FACTORIAL HepG2 Assay for human Pregnane X Receptor Element (PXRE) (AID 2282957); conditions: HepG2 Attagene CIS-FACTORIAL PXRE reporter, mRNA; actives raise or lower the signal
# In short: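 HepG2 cells transiently transfected with cis-element-driven multiplexed reporter units; after 24 h chemical exposure, reporter mRNA measured by RT-PCR, 6-FAM labelling, HpaI digestion and capillary electrophoresis. Bidirectional fitting relative to DMSO.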
# [12] = ATG_PPRE_CIS: Attagene CIS-FACTORIAL HepG2 Assay for human Peroxisome Proliferator-activated Response Element (PPRE) (AID 2282958); conditions: HepG2 PPRE cis-element reporter, Attagene transcription factor profiling; actives raise or lower the signal
# In short: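 Measured endpoint: PPRE-controlled reporter mRNA, detected by RT-PCR and capillary electrophoresis fluorescence, from transiently transfected HepG2 cells 24 h after dosing. Curves fitted in both directions using DMSO baseline.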
# [13] = ATG_RORE_CIS: Attagene CIS-FACTORIAL HepG2 Assay for human RAR-related Orphan Receptor Element (RORE) (AID 2282959); conditions: HepG2 Attagene cis-factorial RORE reporter, mRNA; actives raise or lower the signal
# In short: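 Transiently transfected HepG2 reporter cells were treated 24 h. Reporter transcripts were detected by RT-PCR and capillary electrophoresis, with bidirectional fitting against DMSO.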
# [14] = ATG_Sox_CIS: Attagene CIS-FACTORIAL HepG2 Assay for human SRY-box transcription factor (SOX) (AID 2282960); conditions: HepG2 Attagene cis-factorial SOX reporter, mRNA; actives raise or lower the signal
# In short: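 Gain- or loss-of-signal endpoint, fitted bidirectionally with DMSO as negative control. Based on reporter mRNA from transfected HepG2 cells harvested 24 h post-treatment and quantified via RT-PCR and capillary electrophoresis.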
# [15] = target: Transcription factor Sp1 (Homo sapiens) (UniProt P08047); experiment: ATG_Sp1_CIS: Attagene CIS-FACTORIAL HepG2 Assay for human Specificity Protein 1 (Sp1) (AID 2282961); conditions: HepG2 Sp1 cis-reporter transcription, actives raise or lower the signal
# Chain of Transcription factor Sp1 (Homo sapiens) (P08047 whole entry, looked up, the tested form may be a part): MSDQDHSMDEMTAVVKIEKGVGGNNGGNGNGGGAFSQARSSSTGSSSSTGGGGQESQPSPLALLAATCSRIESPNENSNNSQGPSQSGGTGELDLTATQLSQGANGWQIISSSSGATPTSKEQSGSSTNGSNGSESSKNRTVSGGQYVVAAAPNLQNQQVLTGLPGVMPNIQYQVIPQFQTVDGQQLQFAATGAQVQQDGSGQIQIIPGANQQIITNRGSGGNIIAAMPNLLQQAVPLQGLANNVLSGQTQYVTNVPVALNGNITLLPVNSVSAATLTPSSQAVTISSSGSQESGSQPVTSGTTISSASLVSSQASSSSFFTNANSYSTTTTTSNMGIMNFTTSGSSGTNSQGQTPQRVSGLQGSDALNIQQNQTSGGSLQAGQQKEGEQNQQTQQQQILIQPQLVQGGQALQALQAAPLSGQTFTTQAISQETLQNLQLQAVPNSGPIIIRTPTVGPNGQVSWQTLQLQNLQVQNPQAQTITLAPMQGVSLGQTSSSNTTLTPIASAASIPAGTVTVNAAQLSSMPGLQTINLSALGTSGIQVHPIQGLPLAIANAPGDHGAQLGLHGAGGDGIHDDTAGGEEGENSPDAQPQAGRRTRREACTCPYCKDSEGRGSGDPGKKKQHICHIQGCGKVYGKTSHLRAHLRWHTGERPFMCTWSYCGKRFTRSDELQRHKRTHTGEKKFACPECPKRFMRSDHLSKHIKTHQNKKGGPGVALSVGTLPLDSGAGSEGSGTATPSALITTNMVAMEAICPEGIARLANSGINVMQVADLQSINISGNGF
# In short: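 Endpoint reflects endogenous Sp1 transcriptional activity, not an exogenous fusion protein: HepG2 cells with transfected cis-regulated reporters, 24 h dosing, RT-PCR/capillary electrophoresis mRNA read-out, DMSO-normalised bidirectional fit.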
# [16] = ATG_SREBP_CIS: Attagene CIS-FACTORIAL HepG2 Assay for human Sterol Regulatory Element Binding (SREBP) (AID 2282962); conditions: HepG2 Attagene cis-factorial SREBP reporter, mRNA; actives raise or lower the signal
# In short: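 Transfected HepG2 (cis-regulated reporter library, endogenous TFs) → compound 24 h → total RNA → oligo(dT) RT → reporter-specific PCR → FAM primer extension, HpaI cut → CE fluorescence. Fit bidirectional vs DMSO.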
# [17] = target: Signal transducer and activator of transcription 3 (Homo sapiens) (UniProt P40763); experiment: ATG_STAT3_CIS: Attagene CIS-FACTORIAL HepG2 Assay for human Signal Transducer and Activator of Transcription 3 (STAT3) (AID 2282963); conditions: HepG2, Attagene cis-factorial STAT3 reporter transcription; actives raise or lower the signal
# Chain of Signal transducer and activator of transcription 3 (Homo sapiens) (P40763 whole entry, looked up): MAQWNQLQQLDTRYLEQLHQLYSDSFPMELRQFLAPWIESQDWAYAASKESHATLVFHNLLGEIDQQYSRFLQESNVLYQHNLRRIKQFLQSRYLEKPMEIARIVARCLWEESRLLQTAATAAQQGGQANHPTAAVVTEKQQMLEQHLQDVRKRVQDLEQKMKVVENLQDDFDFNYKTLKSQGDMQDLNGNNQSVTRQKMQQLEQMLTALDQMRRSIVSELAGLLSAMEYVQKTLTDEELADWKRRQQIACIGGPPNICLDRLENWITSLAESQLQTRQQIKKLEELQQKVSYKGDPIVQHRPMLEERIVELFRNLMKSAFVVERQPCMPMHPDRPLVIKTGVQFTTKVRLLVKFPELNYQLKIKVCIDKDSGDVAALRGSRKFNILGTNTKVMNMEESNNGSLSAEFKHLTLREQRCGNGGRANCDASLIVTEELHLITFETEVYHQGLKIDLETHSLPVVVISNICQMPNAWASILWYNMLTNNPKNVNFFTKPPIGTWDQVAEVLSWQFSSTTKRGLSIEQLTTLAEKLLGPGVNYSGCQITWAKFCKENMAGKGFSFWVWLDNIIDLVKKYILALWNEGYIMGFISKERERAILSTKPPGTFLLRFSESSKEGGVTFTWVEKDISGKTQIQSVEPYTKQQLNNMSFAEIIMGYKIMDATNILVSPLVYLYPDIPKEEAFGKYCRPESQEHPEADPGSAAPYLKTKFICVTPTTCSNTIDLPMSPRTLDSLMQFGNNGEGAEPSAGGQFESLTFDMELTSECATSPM
# In short: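 HepG2 cells transiently transfected with cis-element-driven multiple reporter transcription units; after 24 h chemical exposure, reporter mRNA measured by RT-PCR, 6-FAM primer-extension labelling, HpaI digestion and capillary electrophoresis. Bidirectional fitting versus DMSO baseline.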
# [18] = ATG_TA_CIS: Attagene CIS-FACTORIAL HepG2 Assay for human TA Basal Promoter (AID 2282964); conditions: HepG2 Attagene CIS-factorial TA basal promoter reporter; actives raise or lower the signal
# In short: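 Background internal-marker endpoint from a 52-component HepG2 cis-reporter panel. Cells treated 24 h; reporter transcripts quantified via RT-PCR and CE fluorescence against DMSO baseline.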
# [19] = ATG_TCF_b_cat_CIS: Attagene CIS-FACTORIAL HepG2 Assay for human T-Cell-Factor with beta-catenin (TCF/b-cat) (AID 2282965); conditions: HepG2 TCF/beta-catenin cis-reporter transcription, actives raise or lower the signal
# In short: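 HepG2 cells transiently transfected with multiple cis-promoter-regulated reporter transcription units, so endogenous transcription factor activity is measured. Reporter mRNA read 24 hours after dosing by RT-PCR, fluorescent labelling and capillary electrophoresis; bidirectional fitting against DMSO.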
# [20] = ATG_M_32_CIS: Attagene CIS-FACTORIAL HepG2 Assay for M32 Transcription Factor (Internal Marker) (AID 2282949); conditions: HepG2 Attagene cis-factorial M32 reporter, mRNA; actives raise or lower the signal;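 note: background control marker of the multiplexed CIS panel rather than a real target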
# In short: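 Following 24 h chemical exposure of HepG2 cells transiently expressing cis-promoter reporter constructs, reporter transcript levels were determined by RT-PCR with fluorescent labelling and capillary electrophoresis, then fitted bidirectionally against DMSO.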
compound,measurement,setting,value
O=c1cc[nH]c(=S)[nH]1,outcome,[1],inactive
same,outcome,[2],inactive
same,outcome,[3],inactive
same,outcome,[4],inactive
same,outcome,[5],inactive
same,outcome,[6],inactive
same,outcome,[7],inactive
same,outcome,[8],inactive
same,outcome,[9],inactive
same,outcome,[10],inactive
same,outcome,[11],inactive
same,outcome,[12],inactive
same,outcome,[13],inactive
same,outcome,[14],inactive
same,outcome,[15],inactive
same,outcome,[16],inactive
same,outcome,[17],inactive
same,outcome,[18],inactive
same,outcome,[19],inactive
Cc1cccc(N(C)C(=S)Oc2ccc3ccccc3c2)c1,outcome,[1],inactive
same,outcome,[2],inactive
same,outcome,[3],inactive
same,outcome,[4],inactive
same,outcome,[6],inactive
same,outcome,[7],inactive
same,AC50,[8],1890 nM (active)
same,AC50,[9],2060 nM (active)
same,outcome,[10],inactive
same,AC50,[11],610 nM (active)
same,AC50,[12],24400 nM (active)
same,AC50,[13],20500 nM (active)
same,outcome,[14],inactive
same,outcome,[15],inactive
same,outcome,[16],inactive
same,outcome,[17],inactive
same,outcome,[18],inactive
CCOC(F)(F)C(F)(F)C(F)(F)C(F)(F)F,outcome,[1],inactive
same,outcome,[2],inactive
same,outcome,[3],inactive
same,outcome,[20],inactive
same,outcome,[4],inactive
same,outcome,[5],inactive
same,outcome,[7],inactive
same,outcome,[8],inactive
same,outcome,[9],inactive
same,outcome,[10],inactive
same,outcome,[11],inactive
same,outcome,[12],inactive
same,outcome,[13],inactive
same,outcome,[14],inactive
same,outcome,[15],inactive
same,outcome,[16],inactive
same,outcome,[17],inactive
same,outcome,[18],inactive
NC(=O)NNC(N)=O,outcome,[1],inactive
same,outcome,[2],inactive
same,outcome,[3],inactive
same,outcome,[20],inactive
same,outcome,[4],inactive
same,outcome,[6],inactive
same,outcome,[7],inactive
same,outcome,[8],inactive
same,outcome,[10],inactive
same,outcome,[12],inactive
same,outcome,[13],inactive
same,outcome,[14],inactive
same,outcome,[15],inactive
same,outcome,[16],inactive
same,outcome,[17],inactive
same,outcome,[18],inactive
